Test results taken from PubChem BioAssay AID588855 (National Center for Advancing Translational Sciences (NCATS), 2011).
About 5,000 (1.2%) of roughly 410,000 compounds were called active. A call without a number means that no potency is given here. Another 13% or so got no clear call; they are omitted. Calls come from the whole dose curve; as a rule, active = well fitted inhibition curve with a large enough effect; inconclusive = small, poorly fitted or top-dose-only effect; inactive = no such curve, though single readings can be large or run the other way. For the sample, actives were picked, then their nearest neighbours and some compounds at random.

Assay: qHTS for Inhibitors of TGF-b; note: nearly all actives have a fitted effect of over 65% in size
Conditions: HepG2 CAGA-GFP TGF-b/SMAD3 reporter, GFP fluorescence, 18 h, TGF-beta stimulated, 500 pg/mL final; series mostly up to 46.1 µM
In short: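 Inhibition was scored as loss of TGF-beta-induced (500 pg/mL final, 18 hours, 37 degrees C) GFP in HEPG2 cells carrying a CAGA-GFP reporter, in DMEM with 1% FBS. Well GFP was summed per cell; Activity was normalised to unstimulated and stimulated DMSO wells, then concentration-response fitting.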
Potency is the fitted concentration of half-maximal effect.

SMILES | Potency
CCCN(CCC)C(=O)Cn1c(=O)n(-c2ccc(Cl)cc2)c(=O)c2c3c(sc21)CCCCC3 | inactive
CC(C)c1cc(C(=O)NC2CCCCCC2)c2ccccc2n1 | inactive
O=C(CC(NCc1cccnc1)C(=O)O)Nc1ccc(O)cc1 (stereo not drawn) | inactive
Cc1ccccc1C(=O)Nc1nnc(S(=O)(=O)N(C)c2ccc(Cl)cc2)s1 | 8.91 µM (active)
COc1cccc(-c2cc(C(=O)Nc3ccc(C)cc3)[nH]n2)c1 | inactive
CC(NC(=O)c1cc(Sc2ccc(F)cc2F)nc2ccccc12)c1ccccc1 (stereo not drawn) | inactive
Cc1cccc(NC(=O)CCn2c(=O)oc3ccccc32)c1 | inactive
Cc1c(CNC2CCCCC2)c(C(=O)O)c(C)n1Cc1cccc(Cl)c1 | inactive
COc1ccc(S(=O)(=O)c2c(Nc3ccc(C)cc3)sc(C(=O)c3ccc(C)cc3)c2N)cc1 | inactive
C=CCSc1nsc(NC(=O)Nc2cccc(C(C)=O)c2)n1 | 3.55 µM (active)
Cc1c(C(=O)Nc2ccccn2)oc2ccc(Br)cc12 | inactive
COc1cc2nc(NCC(C)c3ccccc3)n3nc(-c4ccccc4)nc3c2cc1OC (stereo not drawn) | inactive
Cc1nn(-c2ccccc2)c(C)c1/C=N/NC(=O)CSc1nc2ccccc2c(=O)n1-c1ccccc1 | 3.98 µM (active)
O=C(c1ccccc1F)N1CCC(c2nc3c(nnn3Cc3cccc(F)c3)c(=O)[nH]2)CC1 | inactive
Brc1cccc[n+]1Cc1cccc(C[n+]2ccccc2Br)c1 | inactive
CCOc1n[nH]c(-c2ccccc2)n1 | inactive
Cc1ccc(-n2c(SCC(=O)N3c4ccccc4Sc4ccccc43)nnc2-c2ccncc2)cc1 | inactive
COc1ccc(N2CCN(CCNC(=O)c3nnc(Cc4c(F)cccc4Cl)o3)CC2)cc1 | inactive
Cc1ccccc1-c1nc2scc(CCNC(=O)C(=O)Nc3ccc(F)cc3F)n2n1 | inactive
CN1CCN(c2oc(-c3ccc(COc4ccc(Cl)cc4)o3)nc2C#N)CC1 | inactive
Cc1nn(CC(=O)N2CCN(c3cccc(C(F)(F)F)c3)CC2)c(=O)c2cc3sccc3n12 | inactive
N#Cc1ccc[n+](CC(=O)c2ccc(F)cc2)c1 | inactive
Cc1oc2cc(Br)c(O)c(Br)c2c1C(=O)c1ccccc1 | inactive
CC(=O)Nc1ccc(C=CC(=O)c2ccc([N+](=O)[O-])cc2)cc1 | inactive
Clc1ccc2c(c1)C1=C(C(c3ccncc3)O2)C(c2ccc(Br)cc2)n2ncnc2N1 (stereo not drawn) | 3.98 µM (active)
CC(Nc1nc(N2CCN(CCO)CC2)nc2ccccc12)c1ccccc1 (stereo not drawn) | inactive

SMILES | Potency
Cc1cc(C)c(/C=C/c2onc(C)c2S(=O)(=O)N2CCC(C(=O)Nc3ccc(Cl)cc3C)CC2)c(C)c1 | inactive
COC(=O)c1c(NC(=O)CCCOc2ccccc2)sc2c1CCC(C)C2 (stereo not drawn) | inactive
CCOC(=O)c1ccc(NC(=O)Cn2c(=O)n(-c3ccc(C)cc3)c(=O)c3c2cnn3C)cc1 | inactive
CCOC(=O)c1sc(NC(=O)/C=C/c2ccc(C(C)C)cc2)c(C(=O)OCC)c1C | inactive
CC(C)[C@@H](NC(=O)OC(C)(C)C)C(=O)NCC1CCC(C(=O)N[C@@H](Cc2ccccc2)C(=O)O)CC1 (stereo partly drawn) | inactive
Cc1ccc(C(C)C)c(OCCSc2nc3ccccc3n2CC(=O)O)c1 | inactive
Nc1c(Cl)cc(-c2csc(N3CCCC3c3nc4cc(Cl)c(Cl)cc4n3CCOCCO)n2)cc1Cl (stereo not drawn) | inactive
Cc1ccccc1CNC(=O)C(=O)NCC(c1cccs1)S(=O)(=O)c1cccs1 (stereo not drawn) | inactive
COc1ccccc1Cc1c(-c2ccc(Cl)cc2)nc2ccc(Cl)cn12 | inactive
O=C1COc2ccc(-c3csc(-c4ccc(Cl)cc4)n3)cc2N1 | inactive
Cc1ccc(Cl)cc1NC(=O)CSc1nc2ccccc2nc1Cc1ccccc1 | inactive
COc1cccc(Nc2nc3ccccc3c3nncn23)c1 | inactive
Cc1cccc(N2CCN(C3=C(c4ccccc4)C(=O)c4ccccc43)CC2)c1C | inactive
COCCNC(=O)c1ccc2c(c1)N=C(C)c1cc(C)ccc1S2 | 2 µM (active)
CC(Nc1nc(C(F)(F)F)nc2ccccc12)c1cccs1 (stereo not drawn) | 17.8 µM (active)
CC1=C(c2ccc(Cl)cc2)S(=O)(=O)N=C1N1CCN(c2cc(C)ccc2C)CC1 | inactive
O=Cc1cn(CCOc2ccc(F)cc2)c2ccccc12 | 3.98 µM (active)
NC(c1ccccc1)c1csc(NC(=O)Nc2cccc(C(F)(F)F)c2)n1 (stereo not drawn) | 12.6 µM (active)
CCn1c(CNC(=O)C23CC4CC(CC(C4)C2)C3)nnc1SCC(=O)Nc1ccc(OC)cc1 | inactive
Cc1cccc(CC(=O)Nc2cccc(-c3cn4cccnc4n3)c2)c1 | inactive
COc1ccc(-c2nc(CN3CCC(C(=O)NCc4ccccc4)CC3)c(C)o2)cc1OC | inactive
COc1cccc(N=C2SC(C(=O)Nc3cccc(Cl)c3)CC(=O)N2C)c1 (stereo not drawn) | 10 µM (active)
CC[C@@H](C)[C@@H]1CN([C@@H](C)CN2CCC[C@H]2CN2C(N)=NC[C@H]2C(C)C)C(=N)N1CCc1ccc(Cl)c(Cl)c1 | inactive
CCOC(=O)c1cc(OC(=O)c2ccccc2Cl)n(-c2ccccc2)n1 | inactive
Cc1ccc(-n2nnnc2CNC(=O)c2ccccc2C)cc1C | inactive
COc1ccccc1-c1cc(C(F)(F)F)nc(S(=O)(=O)CCCC(=O)Nc2cc(C)ccc2O)n1 | inactive

SMILES | Potency
O=C(Nc1ccc(Br)cn1)c1ccc([N+](=O)[O-])cc1Cl | inactive
CCN(CC)CCNC(=O)c1cc2c(=O)oc3ccc(C)cc3c2s1 | inactive
COc1ccc(C2NC(=O)N(C)C3=C2C(=O)N(c2ccc(C(=O)O)cc2)C3)cc1 (stereo not drawn) | inactive
COC(=O)c1sc(-c2ccc(C(C)(C)C)cc2)cc1NC(=O)/C=C/C(=O)O | 8.91 µM (active)
Cc1cccc(N(C)C(=O)CS(=O)(=O)c2cccc3nsnc23)c1 | inactive
Cc1ccc(S(=O)(=O)N2CCN(c3nc(-n4cnc5ccccc54)nc4ccccc34)CC2)cc1 | inactive
CCCC(=O)Nc1ccc2oc(-c3ccc(O)c(Br)c3)nc2c1 | inactive
COc1ccccc1-c1cc2nc(C)c(CCC(=O)O)c(C)n2n1 | inactive
CCC(=O)N1CCc2cc(S(=O)(=O)NCCC(=O)Nc3cccc(C)c3C)ccc21 | inactive
CCOc1ccccc1NC(=O)CCn1cnnn1 | inactive
Cc1cccc(CS(=O)(=O)c2ncc(Cl)c(C(=O)Nc3ccc(F)cc3)n2)c1 | 6.31 µM (active)
O=C(NNC(=O)c1ccc(-c2ccccc2)cc1)Nc1ccccc1 | inactive
COc1cc(OC)c(NC(=O)c2c3c(nn2C)-c2ccccc2SC3)cc1Cl | inactive
CCOc1ccc(OCCSc2nc3ccccc3n2CC(=O)O)cc1 | inactive
CC(C)c1ccc(OCC(=O)N(Cc2ccc(N(C)C)cc2)C2CCS(=O)(=O)C2)cc1 (stereo not drawn) | inactive
Cc1c(Cl)cccc1NC(=O)C1CCCN(c2ncnc3onc(C)c23)C1 (stereo not drawn) | inactive
N=C1C(c2nc3ccccc3s2)=C(O)CN1NC(=O)c1ccc([N+](=O)[O-])cc1 | 7.08 µM (active)
O=S(=O)(c1ccc(Br)cc1)c1nnn2c1nc(NC1CCCCCC1)c1sccc12 | inactive
COc1ccc(C(C(=O)NC2CCCCC2)N(C(=O)CCl)c2ccccc2Cl)cc1 (stereo not drawn) | inactive
CCCCc1nn2c(=O)cc(COC(=O)c3cccc(NC(=O)COc4ccccc4)c3)nc2s1 | inactive
O=C(Nc1ccccc1Cl)N1CCC(CN2CCCCC2)CC1 | inactive
CN(Cc1ccccc1)C(=O)CSc1nc2ccccc2[nH]1 | inactive
O=C(Nc1cccc2cccnc12)C(F)(F)F | inactive
Cc1[nH]c2ccccc2c1C(=O)C(=O)N(C)c1ccccc1 | inactive
Cc1ccc(-n2c3nc(=O)[nH]c(=O)c-3cc3c(Cl)cccc32)cc1 | inactive
CCOC(=O)c1c(S(=O)(=O)NCC(=O)Nc2ccc(C)cc2)c(C)n(C)c1C | inactive

SMILES | Potency
CSc1ccc(NC(=O)Cn2nnnc2-c2ccccc2F)cc1 | inactive
Cc1ccc(-c2nc3ccc(Cl)cn3c2Cc2ccccc2)cc1 | inactive
Cc1oc(-c2ccccc2F)nc1CN1CCC(C(=O)NCCc2ccc(Cl)cc2)CC1 | inactive
Cc1nn(C(C)C(=O)Nc2ccc(C(C)C)cc2)c(=O)c2c1sc1ccccc12 (stereo not drawn) | inactive
CC(C)c1ccc(NC(=O)c2cc(S(=O)(=O)N3CCc4ccccc4C3)ccc2F)cc1 | inactive
O=C(C1CC1)N1CCc2cc(Br)cc(S(=O)(=O)N3CCN(c4ccccc4F)CC3)c21 | inactive
CCOC(=O)c1c(C)[nH]c(C)c1S(=O)(=O)NCC(=O)NCc1cccc(C)c1 | inactive
CCOC(=O)C1CCN(C(=O)CSc2c3c(nc4ccc(Cl)cc24)CCCC3)CC1 | 15.8 µM (active)
Cc1oc2c(F)c(F)c(F)c(F)c2c1S(=O)(=O)Nc1cccc(C(F)(F)F)c1 | 7.08 µM (active)
O=C(CCl)Nc1ccc(Sc2ccc(NC(=O)CCl)cc2)cc1 | 10 µM (active)
OCC(O)C(O)C(O)C(O)C=Nc1ccc(/C=C/c2ccnc3ccccc23)cc1 (stereo not drawn) | inactive
Cc1cccc(C)c1NC(=O)CN(C)C(=O)CCC(=O)c1ccccc1 | inactive
CCOc1ccccc1NC(=O)Cn1c2ncccc2c(=O)n1-c1ccc(C)c(C)c1 | inactive
Cc1ccc(S(=O)(=O)n2nc(-c3ccc(Cl)cc3)nc2NCc2ccccc2)cc1 | inactive
COc1ccc(-c2onc(C)c2C)cc1S(=O)(=O)NCc1cccs1 | inactive
COC(=O)c1cccc(Cn2nnc3sc4c(c3c2=O)CCC(C(C)(C)C)C4)c1 (stereo not drawn) | inactive
COc1cccc(NC(=O)C(Sc2nnnn2C)c2ccccc2)c1 (stereo not drawn) | inactive
CS/C(=C\C(=O)c1ccco1)Nc1ccccc1Cl | inactive
O=C(NNc1ccccc1Cl)C(O)(c1cccc(C(F)(F)F)c1)c1cccc(C(F)(F)F)c1 | 15.8 µM (active)
CC(C)c1ccc(NC(=O)CN(C)S(=O)(=O)c2ccc3c(c2)c(=O)n(C)c(=O)n3C)cc1 | inactive
COc1ccc(/C=C/C(=O)Nc2ccc(C)cc2)cc1S(=O)(=O)N1CCOCC1 | inactive
CCOc1ccc(N(Cc2ccccc2)C(=O)c2nc(S(C)(=O)=O)ncc2Cl)cc1 | 3.98 µM (active)
CN(c1ccccc1)S(=O)(=O)c1cc(C(=O)Nc2nc3ccccc3[nH]2)ccc1Cl | inactive
C=CS(=O)c1sc(Cl)c(N2CCOCC2)c1[N+](=O)[O-] (stereo not drawn) | 11.2 µM (active)
Cc1ccc2sc(N(CCN(C)C)C(=O)/C=C/c3cccs3)nc2c1C | inactive
